Test [1] in a line: Viability qHTS for spleen associated tyrosine kinase inhibitor (SYKi) naive MV4-11 cells (AID 1963823). Note: nearly all actives have a fitted effect of over 40% in size. The method in brief:
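Viability of MV4-11 AML cells lacking prior SYK inhibitor exposure is scored by CellTiter-Glo luminescence following 72 hr compound incubation at 37 C, 5% CO2, seeded at 500 cells per well.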

Test [2] in a line: Viability qHTS for spleen associated tyrosine kinase inhibitor (SYKi) drug resistant MV4-11 cells (AID 1963824). Note: nearly all actives have a fitted effect of over 35% in size. The method in brief: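 CellTiter-Glo luminescence, read 10 min after reagent addition, reports viability after a 72 hr compound exposure. Cells are an MV4-11 line made resistant to SYK inhibition, seeded at 500 per well onto compound-containing plates.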
In general terms: Quantitative high-throughput screening tests each substance at several concentrations.

Inconclusive results are not listed. Values without a mark were called inactive. The source made the active and inactive calls. Calls come from the whole dose curve; as a rule, active = well fitted cell-killing curve with a large enough effect; inconclusive = small, poorly fitted or top-dose-only effect, or effect the other way; inactive = no such curve, though single readings can be large or run the other way.
Potency is the fitted concentration of half-maximal effect.

Turning to `Cc1nc(Nc2cnn(C3CCNCC3)c2)nc2c1N(C)C(=O)c1cc3ccccc3cc1N2C`, the Potency was 3.66 µM (active) in test [1] and 6.51 µM (active) in test [2].
The corresponding values for `COc1ccc(C(=O)OC2C3C=COC(OC4OC(CO)C(O)C(O)C4O)C3C3(CO)OC23)cc1OC` (centres undefined) are “inactive” and “inactive”.
Consider `COc1ccc(-c2cnc3ccc(NCc4ccc(S(N)(=O)=O)cc4)nn23)cc1OC`, for which the Potency is 0.92 µM (active) in test [1] and 1.64 µM (active) in test [2].
The corresponding values for `C=C1CC[C@@H]2[C@](C)(CO)[C@H](O)CC[C@@]2(C)[C@@H]1C/C=C1/C(=O)OC[C@H]1O` are 2.63 µM (active) and 2.95 µM (active).
On to `Oc1cccc(Nc2ccnc3[nH]c4ccccc4c23)c1`, for which the Potency in test [1] was 1.84 µM (active); in test [2] it was 2.31 µM (active).
With `O=C(/C=C/c1ccc(O)c(O)c1)O[C@H]1[C@@H]2C=CO[C@@H](O[C@@H]3O[C@H](CO)[C@@H](O)[C@H](O)[C@H]3O)[C@@H]2[C@@]2(CO)O[C@@H]12`, the Potency entry in test [1] and in test [2] was “inactive” in each case.
`COc1cc(O)cc2c1C(=O)OC(C)C2` (centres undefined): the Potency result in test [1] and in test [2] was “inactive” each time.
Take `CC(CCc1ccc(O)cc1)O[C@@H]1O[C@H](CO[C@@H]2OC(CO)[C@H](O)[C@H]2O)[C@@H](O)[C@H](O)[C@H]1O` (some centres undefined): the Potency entry in test [1] and in test [2] was “inactive” in each case.
Take `COC(=O)CC1(O)C(=O)Nc2ccccc21` (centres undefined): the Potency entry in test [1] and in test [2] was “inactive” throughout.
As to `OC1(CN2CCC(COc3noc4cccc(O[C@@H]5CCOC5)c34)CC2)CCOCC1`, the Potency result in test [1] and in test [2] was “inactive” in each case.
As for `COc1cc2c(cc1NS(=O)(=O)c1ccc(Br)cc1C)n(C)c(=O)n2C`, the Potency in test [1] and in test [2] was 2.31 µM (active) in each case.
As for `C[N+]1(C)[C@@H]2CC[C@H]1CC(OC(=O)C(O)c1ccccc1)C2` (some centres undefined), the Potency result in test [1] and in test [2] was “inactive” in each case.
Consider `C=C1C(=O)O[C@H](CCC)[C@H]1C(=O)O`, for which the Potency result in test [1] and in test [2] was “inactive” throughout.
For `O=C(O)CCc1cccc(O[C@@H]2O[C@H](CO)[C@@H](O)[C@H](O)[C@H]2O)c1O`, the Potency entry in test [1] and in test [2] was “inactive” throughout.
For the molecule `CC1CCC2(NC1)OC1C(=O)C3C4CCC5CC(O[C@@H]6O[C@H](CO)[C@@H](O)[C@H](O)[C@H]6O[C@@H]6O[C@@H](C)[C@H](O)[C@@H](O)[C@H]6O)CCC5(C)C4CCC3(C)C1C2C` (some centres undefined), the Potency result in test [1] and in test [2] was “inactive” each time.
Turning to `COc1cc(C(C)=O)ccc1O[C@@H]1O[C@H](CO[C@@H]2O[C@@H](C)[C@H](O)[C@@H](O)[C@H]2O)[C@@H](O)[C@H](O)[C@H]1O`, the Potency result in test [1] and in test [2] was “inactive” in each case.
For `CC1(C)CCCC2(C)C1CC=C1C(=O)OC(O)C12O` (centres undefined), the Potency result in test [1] and in test [2] was “inactive” in each case.
In the case of `C/C=C1\[C@H](O[C@@H]2O[C@H](CO)[C@@H](O)[C@H](O)[C@H]2O)OC=C(C(=O)O)[C@H]1CC(=O)OCCc1ccc(O)cc1`, the Potency result in test [1] and in test [2] was “inactive” each time.
As to `Cc1nnc(-c2sc(NC(=O)[C@H](C(C)C)n3c(=O)[nH]c4ccccc4c3=O)nc2C)o1`, the Potency entry in test [1] and in test [2] was “inactive” throughout.
On to `CC(=O)OC[C@@]12[C@@H](OC(C)=O)C[C@@H](C)[C@](C)([C@@H]3C[C@H]4C=CO[C@H]4O3)[C@H]1CCC[C@]21CO1`, for which the Potency result in test [1] and in test [2] was “inactive” each time.
In the case of `C=C1[C@@H]2[C@H]3OC(=O)C(=C)[C@@H]3CC[C@@](C)(O)[C@@H]2C[C@@H]1O[C@@H]1O[C@H](CO)[C@@H](O)[C@H](O)[C@H]1O`, the Potency entry in test [1] and in test [2] was “inactive” in each case.
For `COc1ccc(/C=C/C(=O)O[C@@H]2[C@@H](O)[C@@H](O)[C@H](O[C@@H]3C=C(CO)[C@H]4[C@H](O[C@@H]5O[C@H](CO)[C@@H](O)[C@H](O)[C@H]5O)OC=C[C@H]43)O[C@H]2C)cc1O`, the Potency result in test [1] and in test [2] was “inactive” each time.
On to `CCCCN1CCCC[C@H]1C(=O)Nc1c(C)cccc1C`, for which the Potency entry in test [1] and in test [2] was “inactive” in each case.
In the case of `Cc1cc(O)cc(O[C@@H]2O[C@H](CO)[C@@H](O)[C@H](O)[C@H]2O)c1`, the Potency entry in test [1] and in test [2] was “inactive” each time.
For `COC(=O)C1=CO[C@@H](O[C@@H]2O[C@H](CO)[C@@H](O)[C@H](O)[C@H]2O)[C@@H]2C(CO)=CC[C@H]12`, the Potency result in test [1] and in test [2] was “inactive” throughout.
Consider `CCCN(CCC)C(=O)C1=Cc2ccc(-c3ccc(C(=O)N4CCCC4)cc3)cc2N=C(N)C1`, for which the Potency is 8.33 µM (active) in test [1] and 4.17 µM (active) in test [2].
Regarding `O=C(NCc1nc2ccccc2c(=O)n1-c1ccc(F)cc1)Nc1ccc(Cl)c(C(F)(F)F)c1`, the figures for the Potency in test [1] and in test [2] were 23.1 µM (active) and 20.6 µM (active), respectively.

For the origin of these results see PubChem BioAssay (NCATS).
